Inhibition data for 36 compounds are collected here from ChEMBL document CHEMBL3433997, “St. Jude Leishmania screening dataset” (2016).

Assay type in all cases: functional
Experiment [1] concerns the target Solute carrier family 2, facilitated glucose transporter member 1 (Homo sapiens) (UniProt P11166). The experiment in a line: ST_JUDE_LEISH: Cytotoxicity at 2uM final concentration against transgenic Leishmania Mexicana promastigotes LmGLUT1 that are glucose transport deficient and complemented with the human glucose transporter GLUT1. Activity is measured by DNA content using SYBR green in vitro.

Experiment [2] has as its target Hexose transporter 1 (Plasmodium falciparum) (UniProt O97467). Nature of the experiment: ST_JUDE_LEISH: Cytotoxicity at 2uM final concentration against transgenic Leishmania Mexicana promastigotes LmPfHT that are glucose transport deficient and complemented with the Plasmodium falciparum hexose transporter. Activity is measured by DNA content using SYBR green in vitro.

In experiment [3] the target is Glucose transporter (Leishmania mexicana) (UniProt O61059). The experiment in a line: ST_JUDE_LEISH: Cytotoxicity at 2uM final concentration against transgenic Leishmania Mexicana promastigotes LmGT2 that are glucose transport deficient and complemented with the L. Mexicana glucose transporter 2. Activity is measured by DNA content using SYBR green in vitro.

A word on the inhibition: it is the relative decrease from the control value, in per cent.

Solute carrier family 2, facilitated glucose transporter member 1 (Homo sapiens), sequence (P11166 whole entry): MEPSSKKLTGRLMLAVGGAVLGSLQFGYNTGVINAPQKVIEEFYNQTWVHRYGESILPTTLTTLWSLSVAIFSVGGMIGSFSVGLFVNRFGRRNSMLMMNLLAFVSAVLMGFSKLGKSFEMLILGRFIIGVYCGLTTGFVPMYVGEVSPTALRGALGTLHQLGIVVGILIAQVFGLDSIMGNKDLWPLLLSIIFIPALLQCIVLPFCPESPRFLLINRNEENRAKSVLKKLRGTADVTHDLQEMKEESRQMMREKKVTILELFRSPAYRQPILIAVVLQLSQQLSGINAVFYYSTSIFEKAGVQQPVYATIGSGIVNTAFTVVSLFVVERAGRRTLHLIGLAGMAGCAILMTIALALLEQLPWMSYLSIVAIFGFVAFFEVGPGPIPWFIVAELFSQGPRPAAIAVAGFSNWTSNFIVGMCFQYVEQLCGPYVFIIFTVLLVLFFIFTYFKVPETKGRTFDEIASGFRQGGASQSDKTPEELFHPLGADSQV

As for `Cc1cc(N2CCN(C(=O)OC(C)(C)C)CC2)ccc1N`, the inhibition in experiment [1] stood at 6.77%; in experiment [2] it was 8.78%; in experiment [3], 7.39%.

With `CCOc1cc(C)ccc1C1CCN(CCCCNC(=O)c2ccc(NC(=O)c3cc(Cl)cc(Cl)c3)cc2)CC1`, the inhibition in experiment [1] is 2.78%; in experiment [2], 0.36%; in experiment [3], 1.02%.

Turning to `COc1cc2ccccc2cc1OCCCN1CCN(CC(c2ccc(F)cc2)N2CCN(C(C)C)CC2)CC1` (stereo not drawn), the inhibition in experiment [1] was -2.97%; in experiment [2] it was -0.78%; in experiment [3], 2.29%.

As to `COc1ccccc1N(C)CCNc1cc(C)nc(Nc2ccc(C)cc2)n1`, the inhibition was determined as 8.84% in experiment [1], 7.28% in experiment [2] and 1.83% in experiment [3].

As to `O=C(Nc1nc2ccc(Cl)cc2s1)c1csnn1`, the inhibition is -1.77% in experiment [1], -1.39% in experiment [2] and -5.77% in experiment [3].

In the case of `Cc1cc(N[C@@H](Cc2ccccc2)C(=O)NCc2cccc(F)c2)nc(NCCc2cccs2)n1`, the inhibition in experiment [1] was 2.6%; in experiment [2], 2.99%; in experiment [3] it was 2.23%.

Turning to `Cc1noc(C)c1-c1ccc2c(Nc3nccc4ccccc34)c(C(N)=O)cnc2c1`, the inhibition in experiment [1] came out at 103%; in experiment [2], 89.7%; in experiment [3], 102%.

On to `CCc1cn2c3c(cc(C(=O)N[C@@H](Cc4ccccc4)[C@H](O)CNC4CCC4)cc13)N(C)S(=O)(=O)CC2`, for which the inhibition in experiment [1] was determined as 2.42%; in experiment [2] it was 5.19%; in experiment [3], 1.83%.

In the case of `CN(c1ccc(NC(=O)Nc2cc(C(C)(C)C)on2)cc1)c1ccnc(NCCOC(=O)Nc2cc(C(C)(C)C)on2)n1`, the inhibition came to 10.6% in experiment [1], 7.48% in experiment [2] and 11.5% in experiment [3].

For the compound `COC(=O)c1cc2cccc(NC[C@@H](C)NC[C@H](O)c3cccc(Cl)c3)c2[nH]1`, the inhibition in experiment [1] was -0.1%; in experiment [2], 1.58%; in experiment [3] it was 1.28%.

Take `CCOC(=O)[C@H](Cc1cc([N+](=O)[O-])c(Oc2ccc(OC)c(Cc3ccc(OC)c(C(C)C)c3)c2)c([N+](=O)[O-])c1)NC(=O)C(F)(F)F`: the inhibition in experiment [1] was 10.8%; in experiment [2], 9.19%; in experiment [3], 12.6%.

For the compound `COc1ccc(NC(=O)N2CCc3ccc(OCCN(C(C)C)C(C)C)cc32)cc1C(F)(F)F`, the results for the inhibition in experiment [1], in experiment [2] and in experiment [3] were 7.93%, 7.33% and 5.73%, respectively.

On to `O=c1c(Br)ccccc1Br`, for which the inhibition in experiment [1] turned out to be 1.2%; in experiment [2], 3.16%; in experiment [3], 2.97%.

On to `Cn1cc(Br)c(-c2cccc(Nc3ccnc4cc(-c5nccs5)ccc34)c2)n1`, for which the inhibition in experiment [1] amounted to 3.67%; in experiment [2], 2.34%; in experiment [3] it was 4.06%.

As to `Cn1nc(-c2ccccc2F)c2cc(C(=O)NC3CCN(Cc4ccccc4)CC3)sc21`, the inhibition in experiment [1] is -0.18%; in experiment [2] it was -1.6%; in experiment [3], -1.7%.

For the compound `Cc1cc(C(=O)Nc2ccc(OCc3ccccc3)cc2)on1`, the inhibition in experiment [1] is -1.56%; in experiment [2], -2.29%; in experiment [3] it was 0.64%.

Regarding `CCc1cc(OC)c(C(=O)NC2CCN(C[C@H](O)c3ccnc4ccc(OC)cc34)CC2)cc1Br`, the inhibition in experiment [1] is 1.58%; in experiment [2], -0.43%; in experiment [3], -0.3%.

As for `COc1cc(NC(=O)N2CCc3ccc(OCCC4CCCN4C)cc32)cc(C(F)(F)F)c1` (stereo not drawn), the inhibition in experiment [1] is -0.5%; in experiment [2], 0.15%; in experiment [3] it was -0.48%.

For `CNCc1cccc2nc(-c3csc(Cc4cc(Cl)ccc4OCC(C)C)n3)[nH]c12`, the values for the inhibition in experiment [1], in experiment [2] and in experiment [3] were -0.53%, 0.5% and -0.08%, respectively.

In the case of `O=C(/C=C/c1ccc(Cl)c(Cl)c1)N1CCC(CNCc2cccc3cc[nH]c23)CC1`, the values for the inhibition in experiment [1], in experiment [2] and in experiment [3] were 1.64%, 0.75% and 1.48%, respectively.

For `O=C(CN1CCC2(CCC1=O)CC(=O)c1ccccc1O2)NCCN1CCOCC1` (stereo not drawn), the inhibition in experiment [1] was 2.45%; in experiment [2], 7.44%; in experiment [3] it was 4.93%.

For `FC(F)(F)c1cccnc1N1CCC(Nc2nc3cc(Cl)ccc3[nH]2)CC1`, the inhibition worked out at 5.58% in experiment [1], 1.96% in experiment [2] and 3.47% in experiment [3].

Consider `Cc1cccc(Nc2nccc(NCC(O)c3ccc(C(F)(F)F)cc3)n2)c1` (stereo not drawn), for which the inhibition is 10.6% in experiment [1], 11.4% in experiment [2] and 2.83% in experiment [3].

On to `CN(C)CCCOc1ccc(CCCCc2ccc(Cl)cc2C(=O)c2ccccc2)cc1`, for which the figures for the inhibition in experiment [1], in experiment [2] and in experiment [3] were 13.3%, 10.2% and 7.71%, respectively.

As for `CSc1nccc(-c2ccc3ccnc(N)c3c2)n1`, the inhibition in experiment [1] came out at 11.2%; in experiment [2] it was 10.7%; in experiment [3], 9.37%.

`CC(CN1CCN(C)CC1)C(=O)Nc1cccc(-c2ccc(-c3nc4ccccc4[nH]3)cc2)c1` (stereo not drawn): the values for the inhibition in experiment [1], in experiment [2] and in experiment [3] were 0.63%, 1.17% and -1.58%, respectively.

Regarding `CCCNc1nc(NCc2c(C)cccc2C)nc(NC(C)(C)C)n1`, the inhibition in experiment [1] is 6.93%; in experiment [2], 8.23%; in experiment [3], 1.74%.

Take `CCOC(=O)C(CO)NC(=O)c1ccc([N+](=O)[O-])o1` (stereo not drawn): the inhibition amounted to 2.12% in experiment [1], 2.06% in experiment [2] and 5.24% in experiment [3].

Consider `Cc1ccc(C2CC(=O)CC(c3ccccn3)C2[N+](=O)[O-])cc1` (stereo not drawn), for which the inhibition in experiment [1] was -0.44%; in experiment [2] it was 0.92%; in experiment [3] it was -0.46%.

As for `COc1cc(Cc2cnc(N)nc2N)cc(OCCCCNS(=O)(=O)C(F)(F)F)c1OC`, the inhibition in experiment [1] turned out to be 1.9%; in experiment [2], 1.69%; in experiment [3] it was 1.88%.

In the case of `CCNc1nc(OCC(F)(F)F)nc(N(c2ccccc2)c2ccccc2)n1`, the inhibition turned out to be 0.4% in experiment [1], 1.48% in experiment [2] and 1.04% in experiment [3].

As for `Cn1cncc1-c1ccc2ncnc(Nc3ccc(OCc4ccccc4)cc3)c2c1`, the inhibition in experiment [1] is 0.55%; in experiment [2], 1.48%; in experiment [3] it was 0.29%.

For `Fc1ccc(Nc2ccnc3cc(I)ccc23)c(Cl)c1`, the inhibition in experiment [1] amounted to 2.32%; in experiment [2], 2.73%; in experiment [3], 1.47%.

Regarding `CCOc1cc(CC)ccc1C1CCN(CCN2CCC(NC(=O)c3ccc(-c4ccc(C#N)cc4)cc3)CC2)CC1`, the inhibition is -0.43% in experiment [1], 0.77% in experiment [2] and 1.19% in experiment [3].

Regarding `CC(CN(C)C)C(=O)Nc1ccc(-c2cccc(-c3nc4cc(C(F)(F)F)ccc4[nH]3)c2)cc1` (stereo not drawn), the inhibition in experiment [1] is 1.9%; in experiment [2], 1.89%; in experiment [3] it was -2.14%.

With `c1cncc(-c2cc(N3CCc4ccccc4C3)nc(-c3ccncc3)n2)c1`, the inhibition in experiment [1] stood at 8.78%; in experiment [2], 7.89%; in experiment [3] it was 4.28%.
